Sampled rows, rich in hits. Any-hit rate of the full collection: about 1.6%.
KCNQ2 inh: inhibitors of rat KCNQ2 potassium channel; O88943; CHO-K1 KCNQ2, FluxOR thallium flux, 20 min; hits give low values; B-score at 10 µM; actives 1.1% (n = 310,000);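 active = fluorescence ratio B-score at most minus 3 library SDs, with starting brightness B-score within 2 library SDs, cut at about -5.5 in these data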
Target sequence (O88943 whole entry, looked up): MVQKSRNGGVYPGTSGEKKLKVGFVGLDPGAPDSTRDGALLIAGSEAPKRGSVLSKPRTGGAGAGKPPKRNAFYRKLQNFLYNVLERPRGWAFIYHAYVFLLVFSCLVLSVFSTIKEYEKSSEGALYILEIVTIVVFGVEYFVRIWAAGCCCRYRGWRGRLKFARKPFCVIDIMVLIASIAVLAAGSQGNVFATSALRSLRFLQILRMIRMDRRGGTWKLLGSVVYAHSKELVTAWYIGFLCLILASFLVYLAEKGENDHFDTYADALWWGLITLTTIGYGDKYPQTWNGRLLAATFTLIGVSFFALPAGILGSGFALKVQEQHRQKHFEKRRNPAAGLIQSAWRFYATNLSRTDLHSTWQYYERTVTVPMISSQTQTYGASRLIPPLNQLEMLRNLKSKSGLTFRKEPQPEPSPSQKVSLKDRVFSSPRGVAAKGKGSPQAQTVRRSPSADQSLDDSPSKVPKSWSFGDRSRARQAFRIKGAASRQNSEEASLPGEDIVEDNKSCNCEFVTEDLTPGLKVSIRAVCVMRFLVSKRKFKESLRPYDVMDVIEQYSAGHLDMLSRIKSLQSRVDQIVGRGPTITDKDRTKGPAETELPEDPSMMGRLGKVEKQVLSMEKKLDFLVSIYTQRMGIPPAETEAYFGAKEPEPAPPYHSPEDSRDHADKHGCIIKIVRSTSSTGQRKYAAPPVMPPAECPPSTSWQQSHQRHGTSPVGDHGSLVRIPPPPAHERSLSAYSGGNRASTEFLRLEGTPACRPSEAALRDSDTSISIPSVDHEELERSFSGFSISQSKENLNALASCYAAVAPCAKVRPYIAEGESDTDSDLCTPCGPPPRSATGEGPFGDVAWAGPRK
KCNQ2 enhance: KCNQ2 (rat) channel potentiation | actives 0.54% (n = 310,000) | B-score at 10 µM | AID 2239 | O88943 | CHO-K1 KCNQ2, FluxOR thallium flux fluorescence; hits give high values;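 active = fluorescence ratio B-score at least 3 SD of library B-scores, with initial fluorescence B-score within 3 of them, cut at about 5.3 in these data; same plate scores as AID 2156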;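 also: B-score of peak minus minimum over baseline fluorescence ratio after K+ and Tl+ stimulus; positive B-score means potentiation of KCNQ2 with more thallium influx and brighter signal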
Kir21 confirm: confirmation of mouse Kir2.1 potassium channel inhibitors; shares compounds with KCNQ2 enhance; Kir2.1-expressing cells, FluxOR thallium flux fluorescence; hits give low values; Tl flux remaining, % of negative control (hits give low values), % at 10 µM; actives 41% (n = 2,300);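 active = Primary-screen hit whose thallium flux fell at least 3 control SD below untreated wells in both duplicates, with normal baseline fluorescence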;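 also: 0% = blank wells without stimulus and 100% = stimulated no-compound controls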
HEK293 Tl flux: alters thallium flux in parental HEK293 cells, Kir2.1 counter-screen. shares compounds with KCNQ2 enhance. FluxOR thallium flux fluorescence; 0% = unstimulated blank wells. FluxOR signal as % of negative control (100 = no effect), % at 10 µM. actives 19% (n = 2,300). AID 2105;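 active = dye signal at least 3 control SD above or below untreated wells in both duplicates, raw fluorescence within 3, either direction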;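 also: percent is based on the flux ratio of peak minus minimum fluorescence over baseline F0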
CHO-K1 ctr: counter-screen for KCNQ2 potentiators: effect in parental CHO-K1 cells | shares compounds with KCNQ2 enhance | FluxOR thallium flux fluorescence; zero = vehicle mean+3SD, 100% = vehicle-minus-blank window | activity increase over 3SD of controls, % at 10 µM | actives 43% (n = 1,200);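 active = signal rise of at least 3 SD above the untreated control mean, in both duplicate wells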;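 also: counter screen of KCNQ2 potentiator hits so any rise reflects channel-independent effects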
KCNQ1 sel pot: tests whether KCNQ2 potentiators also act on human KCNQ1; shares compounds with KCNQ2 enhance; CHO KCNQ1 stable, FluxOR thallium flux fluorescence; beyond 3SD, as % of vehicle-control signal; actives 28% (n = 1,200); activation over 3SD threshold, % at 10 µM; AID 2283;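 active = fluorescence ratio rise of at least 3 SD of vehicle wells above their mean, in both replicate wells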;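 also: 0% = vehicle mean plus 3 SD and 100% = vehicle minus unstimulated blank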
KCNQ2 pot conf: confirmation of rat KCNQ2 potassium channel potentiators; potentiation, less the hit threshold, % at 10 µM; actives 68% (n = 1,200); AID 2287; CHO-KCNQ2 cells, FluxOR thallium flux fluorescence; shares compounds with KCNQ2 enhance;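 active = fluorescence ratio rising 3 SD or more over the vehicle control mean in both replicates, plus primary screen hit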;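 also: peak minus minimum thallium fluorescence divided by baseline after K/Tl stimulus; 0% = vehicle mean plus 3 SD and 100% = vehicle minus unstimulated blank difference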
Kir21 spec: selectivity of KCNQ2 potentiators: effect on mouse Kir2.1 | HEK293 Kir2.1, FluxOR thallium flux fluorescence | AID 2345 | activity over 3SD threshold, % at 10 µM | shares compounds with KCNQ2 enhance | actives 2% (n = 1,200);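 active = fluorescence ratio rise of at least 3 SD above the vehicle-control mean, seen in both replicates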;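 also: 0% = vehicle mean plus 3 SD and 100% = vehicle minus no-stimulus blank window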
KCNQ2 W236L MoA: KCNQ2 potentiators acting on retigabine-insensitive rat KCNQ2 W236L mutant; shares compounds with KCNQ2 enhance; CHO KCNQ2-W236L, automated patch clamp current; current increase over 3SD of negative controls (%), hits give high values, % at 25 µM; actives 10% (n = 940); AID 2558;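 active = current increase at least 3 SD of the untreated controls above them in both duplicate recordings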
The depositor's hits bear a star; i = inactive; nt = no result shown.

SMILES	KCNQ2 inh	KCNQ2 enhance	Kir21 confirm	HEK293 Tl flux	others
COC(=O)c1cc(=O)n(Cc2ccc3c(c2)OCO3)c(=Nc2ccc(F)cc2)s1	i	nt	nt	nt
CCCCCCCCCCOC(=O)Cn1c(COc2ccc(OC)cc2)[n+](C)c2ccccc21	i	1.6	i	i
CCN(c1ccccc1)S(=O)(=O)c1ccc(C(=O)Nc2ccncc2)cc1	i	8.2*	i	i	CHO-K1 ctr=79*;KCNQ1 sel pot=-20;KCNQ2 pot conf=9.8*;Kir21 spec=-57;KCNQ2 W236L MoA=i
CC(=O)Nc1ccc(NC(=O)C2CC(=O)N(c3ccc(Cl)cc3)C2)cc1 (configuration not stated)	i	nt	nt	nt
CCOC(=O)C1=C(C)NC(SC)=C(C#N)C1CC(C)C (configuration not stated)	i	nt	74%*	i
O=C(NC(=S)Nc1ccccc1Cl)c1csnn1	i	15*	i	408%*	CHO-K1 ctr=79*;KCNQ1 sel pot=-19;KCNQ2 pot conf=72*;Kir21 spec=-18;KCNQ2 W236L MoA=i
CN1CCN(C2=Cc3ccccc3Sc3cc(F)ccc32)CC1	i	nt	57%*	i
COc1ccccc1CN(C)C(=O)c1cc(-c2cc(OC)c(OC)c(OC)c2)nc2ccccc12	i	nt	nt	nt
CC(C)=CCc1c(C)nc2ccccc2c1C(=O)O	i	1.3	nt	nt
COc1cc(CNCc2ccccn2)ccc1OCc1c(Cl)cccc1Cl	i	0.47	40%*	i
CC(C)NS(=O)(=O)c1ccc(Oc2ncc(C(F)(F)F)cc2Cl)cc1	i	nt	nt	nt
N#C/C(=N\Nc1ccc(Cl)c(Cl)c1)C(=O)C1CC1	i	6.6*	i	i	CHO-K1 ctr=13*;KCNQ1 sel pot=-11;KCNQ2 pot conf=-1;Kir21 spec=-34;KCNQ2 W236L MoA=i
CC(C)Cc1nc(SCC(=O)N2CCCCC2)c2c(=O)n(C)c(=O)n(C)c2n1	i	27*	i	i	CHO-K1 ctr=-24;KCNQ1 sel pot=-5;KCNQ2 pot conf=121*;Kir21 spec=-16;KCNQ2 W236L MoA=i
CC1=NNC(=O)C1CC(=O)N/N=C/c1cccs1 (configuration not stated)	i	nt	nt	nt
CCN(CC)CCOC(=O)C(Cc1ccco1)Cc1cccc2ccccc12 (configuration not stated)	i	nt	36%*	i
COc1ccccc1C(=O)NCCCNC(=O)c1ccccn1	i	nt	nt	nt
CC(=O)OC1=C(C#N)Cn2ccc3cccc1c32	i	1.9	55%*	i
C=CCc1ccccc1OCCNCc1ccccc1	i	nt	32%*	i
O=C(O)CC1CCCC(c2ccccc2)C1=O (configuration not stated)	i	nt	nt	nt
Cc1ccc(N(CC(O)Cn2c3ccccc3c3ccccc32)S(C)(=O)=O)cc1 (configuration not stated)	i	nt	nt	nt
CSC1=C(C#N)C(CC(C)C)C2=C(CCCC2=O)N1 (configuration not stated)	i	1.4	nt	nt
Nc1ccccc1C(=O)NNC1=C(C(=O)C(F)(F)F)CCC1	i	6.8*	i	i	CHO-K1 ctr=18*;KCNQ1 sel pot=-14;KCNQ2 pot conf=0;Kir21 spec=-29;KCNQ2 W236L MoA=i
CC1=CC(C#N)(C#N)C(C#N)(C#N)C(c2ccccc2)N1 (configuration not stated)	i	nt	nt	nt
Cc1cc(SCC(=O)c2ccc(O)c(O)c2)nc2ccccc12	i	2.5	nt	nt
CCn1cc(CN2CCC(C(=O)Nc3cccc(-c4cccc(F)c4)c3)CC2)cn1	i	nt	nt	nt
SMILES	KCNQ2 inh	KCNQ2 enhance	Kir21 confirm	HEK293 Tl flux	others
COc1ccc2cc(CN(CCc3ccccc3)Cc3nnnn3Cc3ccco3)c(=O)[nH]c2c1	i	nt	nt	nt
CN(C)C(=O)c1cc(Cl)ccc1Sc1cc(Cl)ccc1Cl	i	nt	nt	nt
Cc1nonc1OCCNC(=O)C12CC3CC(CC(C3)C1)C2	i	13*	i	74%*	CHO-K1 ctr=74*;KCNQ1 sel pot=-20;KCNQ2 pot conf=-14;Kir21 spec=-41
Cc1cn(S(=O)(=O)c2cc(Br)ccc2Br)cn1	i	0.78	nt	nt
COc1cc(-c2nc(-c3ccccc3)c(-c3cccs3)[nH]2)cc(OC)c1OC	i	nt	nt	nt
CCOC(=O)c1ccc(NC(=O)C2CC3CCC2C3)cc1 (configuration not stated)	i	1.3	nt	nt
Cc1noc(/C=C/N(C)C)c1S(=O)(=O)N1CCN(c2ccc(F)cc2)CC1	i	0.41	nt	nt
O=C(Oc1ccc(C(=S)N2CCOCC2)cc1)c1ccccc1F	i	0.17	71%*	i
O=C(CCSc1nc(-c2ccco2)cc(C(F)(F)F)n1)N1CCN(c2ccccn2)CC1	i	nt	nt	nt
O=c1ccc(Oc2nc(N3CCOCC3)nc(N3CCOCC3)n2)nn1-c1ccccc1	i	nt	nt	nt
COc1ccc(CNCC(O)(c2ccccc2)c2ccccc2)cc1	i	nt	56%*	i
O=C(Cc1ccccc1)N/N=C/c1cc(Br)cc(Br)c1O	i	7*	i	i	CHO-K1 ctr=4.9*;KCNQ1 sel pot=-25;KCNQ2 pot conf=-9;Kir21 spec=-36;KCNQ2 W236L MoA=i
Nc1nc2n(n1)C(c1cccs1)CC(c1ccccc1)N2 (configuration not stated)	i	0.02	nt	nt
O=C(NC(=S)Nc1nc(-c2ccccc2)cs1)c1ccco1	i	5.4*	i	i	CHO-K1 ctr=-3;KCNQ1 sel pot=81*;KCNQ2 pot conf=1.2*;Kir21 spec=-35;KCNQ2 W236L MoA=i
C/C(=N\NC(N)=S)c1ccccc1	i	nt	nt	nt
O=C(CN=C1NC(=O)C(c2ccccc2)(c2ccccc2)N1)NCc1ccc(F)cc1	i	nt	nt	nt
O=C(NC(NC1CCS(=O)(=O)C1)C(=O)c1cccs1)c1ccccc1 (configuration not stated)	i	nt	nt	nt
CCc1cc(Br)ccc1NC(=S)NCCc1ccccc1	i	nt	62%*	i
CCOc1cc(CNc2ccc(O)cc2)cc(Br)c1OCc1ccccc1F	i	nt	nt	nt
CCN(Cc1ccc(OC)c(COC)c1)CC1CCCN(CCc2cccc(OC)c2)C1 (configuration not stated)	i	0.77	nt	nt
CC1(c2ccccc2)CC(C)(C)N2C(=O)/C(=C3\SC(=S)NC3=O)c3cccc1c32 (configuration not stated)	i	32*	i	i	CHO-K1 ctr=-22;KCNQ1 sel pot=-22;KCNQ2 pot conf=4.3*;Kir21 spec=-26;KCNQ2 W236L MoA=i
Cc1cc(S(=O)(=O)Nc2ccc(F)cc2)c(C)s1	i	1.9	nt	nt
Cc1cc(NC(=O)CSc2nc(CC(C)(C)C)nc3c2c(=O)n(C)c(=O)n3C)no1	i	nt	i	i
CC(C)N(C(=O)CSc1nc2ccccc2n1Cc1ccccc1)C(C)C	i	nt	nt	nt
OCCNCc1ccc(OCc2ccc(Cl)cc2Cl)cc1	i	nt	31%*	i
COc1ccccc1CNC(=O)CSc1nnc2c(n1)[nH]c1ccc(F)cc12	i	0.24	nt	nt
O=C(NCCc1cn2ccsc2n1)c1cccs1	i	0.08	nt	nt
Cc1ccc(C2c3[nH]c4ccccc4c3C[C@H]3C(=O)N(c4ccccc4C(=O)NCCCN4CCOCC4)C(=O)N23)cc1 (some centres not stated)	i	nt	nt	nt

Compound activity deposited in PubChem BioAssay by Johns Hopkins Ion Channel Center.
